Hits are enriched below; roughly 1.8% of the tested compounds scored in any of these assays.
LYPLA1 inh: LYPLA1 inhibitors, primary screen, counter-screen for PME1 inhibitor project, biochemical, fluorescence polarization, FP-Rh probe ABPP; recombinant LYPLA1; inhibition, % at 5.9 µM; 320,000 tested, 0.16% active; AID 2174, 2009;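 active = inhibition above the mean of all tested compounds plus 3 SD, set per campaign, cut at about 14% in these data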;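 also: inhibitors block serine hydrolase probe labeling of LYPLA1 so polarization falls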
Fam108B inh: mouse Fam108B serine hydrolase inhibitors, primary screen, counter-screen for RBBP9 inhibitor project, biochemical, fluorescence polarization | recombinant Fam108B, FP-Rh probe fluorescence polarization | inhibition, % at 9.51 µM | 300,000 tested, 0.33% active | AID 1947, 2009;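 active = inhibition above the screen mean inhibition plus 3 SD, computed separately per campaign, cut at about 18% in these data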;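 also: inhibitors lower polarization as less probe binds the enzyme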
GSTO1 counter: inhibitors of recombinant GSTO1, primary screen, counter-screen for RBBP9 inhibitor project, biochemical, fluorescence polarization; inhibition, % at 5.96 µM; 300,000 tested, 1.1% active; activity-based probe fluorescence polarization;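 active = inhibition above the campaign mean inhibition plus 3 SD, cut at about 35% in these data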
PME-1 primary: PME-1 inhibitors via competitive probe labeling, primary screen, biochemical, fluorescence polarization, FP-Rh probe, HTS; Protein phosphatase methylesterase 1 (Homo sapiens), Q9Y570; recombinant PME-1; inhibition, % at 5.9 µM; 320,000 tested, 0.53% active; AID 2130, 2009;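 active = inhibition above the campaign mean of all compounds plus 3 SD, cut at about 26% in these data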;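 also: competitive labeling of PME-1 active site by serine hydrolase directed probe; inhibitors block probe labeling so polarization falls and inhibition rises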
Target sequence (Q9Y570 whole entry, looked up): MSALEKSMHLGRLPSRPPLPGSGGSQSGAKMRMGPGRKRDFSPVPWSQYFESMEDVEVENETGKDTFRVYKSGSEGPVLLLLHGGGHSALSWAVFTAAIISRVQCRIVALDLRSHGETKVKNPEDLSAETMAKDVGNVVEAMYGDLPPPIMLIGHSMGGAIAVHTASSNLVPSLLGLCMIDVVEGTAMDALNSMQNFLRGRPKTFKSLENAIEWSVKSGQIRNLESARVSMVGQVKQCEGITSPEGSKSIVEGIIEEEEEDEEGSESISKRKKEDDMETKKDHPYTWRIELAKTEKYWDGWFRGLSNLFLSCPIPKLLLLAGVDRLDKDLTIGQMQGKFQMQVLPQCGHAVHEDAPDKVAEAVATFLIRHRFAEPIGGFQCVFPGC
LYPLA2 inh: LYPLA2 inhibitors, primary screen, counter-screen for PME1 inhibitor project, biochemical, fluorescence polarization, FP-Rh probe ABPP | Acyl-protein thioesterase 2 (Homo sapiens), O95372 | recombinant LYPLA2 | AID 2177, 2009 | 320,000 tested, 0.38% active | inhibition, % at 5.9 µM;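 active = inhibition above the screen-wide mean plus 3 SD, limit set per campaign, cut at about 26% in these data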
Target sequence (O95372 whole entry, looked up): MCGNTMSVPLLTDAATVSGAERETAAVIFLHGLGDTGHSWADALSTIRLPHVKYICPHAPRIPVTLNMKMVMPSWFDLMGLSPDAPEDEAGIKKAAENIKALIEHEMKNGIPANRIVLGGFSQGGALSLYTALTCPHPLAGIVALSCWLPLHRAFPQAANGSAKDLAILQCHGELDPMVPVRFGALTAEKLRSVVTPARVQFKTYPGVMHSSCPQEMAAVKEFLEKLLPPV
PAD4 FP inh: human PAD4 inhibitors, primary screen, biochemical, fluorescence polarization, 1536-well format; inhibition, % at 6.36 µM; 330,000 tested, 0.41% active; recombinant PAD4, RCA probe fluorescence polarization; Protein-arginine deiminase type-4 (Homo sapiens), Q9UM07; AID 485272, 2010;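 active = percent inhibition above a cutoff equal to the mean of all tested compounds plus 3 SD, cut at about 15% in these data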
GSTO1 confirm: GSTO1 inhibitor hit confirmation, counter-screen for RBBP9 inhibitor project, biochemical, fluorescence polarization, triplicate; shares compounds with GSTO1 counter; inhibition, % at 5.96 µM; 2,400 tested, 54% active; AID 2176, 2009; recombinant GSTO1, probe fluorescence polarization;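 active = inhibition above the primary screen's cutoff, its mean inhibition plus 3 SD, cut at about 35% in these data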;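 also: loss of polarization as inhibitors block binding of rhodamine sulfonate ester activity probe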
Each line names hits and unclear results; the compound was inactive in the other large screens (follow-up assays come after a bar, where shown).

CCCn1c(N)c(N(CCOC)C(=O)/C=C/c2ccc(C(=O)OC)cc2)c(=O)[nH]c1=O	none
CCC(C)Oc1ccc(/C=C/c2[nH]c(=O)[nH]c(=O)c2[N+](=O)[O-])cc1OC (centres undefined)	none
CC1Oc2cc3oc4c(O)c(O)ccc4c(=O)c3c(O)c2C1(C)C (centres undefined)	GSTO1 counter 44.6 | GSTO1 confirm inactive
COc1ccc(NC(=O)c2c(F)cccc2Cl)cc1S(=O)(=O)N1CCOCC1	none (no result: LYPLA1 inh, Fam108B inh, GSTO1 counter, PME-1 primary, LYPLA2 inh)
CCC(C)C(NC(=O)[C@@H](NC(=O)c1ccccc1F)C(C)C)C(=O)OC (some centres undefined)	none
C/C(=N\NC(=O)c1ccccc1O)c1cccc(NC(=O)c2ccccc2)c1	none
O=C(Nc1cc(S(=O)(=O)N2CCOCC2)ccc1Cl)c1cc([N+](=O)[O-])ccc1Cl	none (no result: LYPLA1 inh, Fam108B inh, GSTO1 counter, PME-1 primary, LYPLA2 inh)
CN1c2ccccc2N(C)C1(C)c1ccccc1	GSTO1 counter 50 | GSTO1 confirm inactive
COCCN1C=C2C(=O)C(C)(OC(=O)C3CCCC3)C(=O)C(c3ccccc3)=C2C=C1CCCC(=O)OC (centres undefined)	GSTO1 counter 45 | GSTO1 confirm inactive
CC(=O)Nc1ccc(OCCOc2ccc(/C=C3/C(=N)N4C=CSC4=NC3=O)cc2)cc1	none
S=C(NCCc1c[nH]c2ccccc12)NC1CCCCC1	GSTO1 counter 51 | GSTO1 confirm inactive
O=C1Nc2ccccc2N2CCCC12 (centres undefined)	GSTO1 counter 69 | GSTO1 confirm 77
COc1ccc(N/N=C(C)/C(=N/O)C(=O)Nc2ccccc2)cc1	GSTO1 counter 40 | GSTO1 confirm inactive
O=C(O)COc1cccc(/C=C2/SC(=S)N(Cc3ccccc3)C2=O)c1	none
O=C1/C(=C\c2ccc(O)c(O)c2)N=C2CCCCCN12	GSTO1 counter 44.4 | GSTO1 confirm inactive
O=C(O)CCC(=O)Nc1ccc(Br)c(Cl)c1	none
O=C(NN1C(=O)c2ccccc2NC1c1ccc([N+](=O)[O-])o1)c1ccccc1 (centres undefined)	GSTO1 counter 44.1 | GSTO1 confirm inactive
CCCCC[n+]1ccn(C2=C([O-])c3ccccc3C(=O)/C2=N\S(=O)(=O)c2ccc(Br)cc2)c1	GSTO1 counter 47 | GSTO1 confirm inactive
CCOc1ccc(CCNS(=O)(=O)c2ccc3c(c2)oc(=O)n3C)cc1OCC	none
C#CC(=O)N(c1cc(OC)ccc1OC)C(C(=O)NC1CCCC1)c1cccs1 (centres undefined)	GSTO1 counter 65 | GSTO1 confirm 68
CC(=O)NC(CC(=O)OC(C)C(=O)Nc1ccc(Cl)cn1)c1ccccc1 (centres undefined)	none
CC1(C)CC(=O)C(C=Nc2ccc(O)c(N=CC3=C(O)CC(C)(C)CC3=O)c2)=C(O)C1	GSTO1 counter 85 | GSTO1 confirm 67
COc1cccc(Cn2c(N)c(C#N)c3nc4ccccc4nc32)c1OC	GSTO1 counter 40.8 | GSTO1 confirm inactive
C/C(=N\NC(=O)c1cc(O)ccc1O)c1cccc(NC(=O)c2ccc(Cl)cc2)c1	GSTO1 counter 85 | GSTO1 confirm inactive
CC(=O)Oc1c(Cl)c(N2CCOCC2)c(OC(C)=O)c2ccccc12	GSTO1 counter 44 | GSTO1 confirm inactive
CCOC(=O)Cc1csc(N/N=C/c2cccc([N+](=O)[O-])c2)n1	none
COc1cc(OC)c(NS(=O)(=O)c2cc(C(=O)OC(C)C(=O)NC3CC3)c(Cl)cc2Cl)cc1Cl (centres undefined)	GSTO1 counter 46.4 | GSTO1 confirm 65.6
O=C(CNC(=O)c1ccco1)N=Nc1c(O)[nH]c2ccc([N+](=O)[O-])cc12	GSTO1 counter 50 | GSTO1 confirm 62
CS(=O)(=O)N1CCC(C(=O)N2CCN(C(c3ccccc3)c3ccccc3)CC2)CC1	none
O=C(O)c1ccc(N=N/C(=N\Nc2ccc(C(=O)O)cc2)c2ccccc2)cc1	GSTO1 counter 39 | GSTO1 confirm 67
CC(C)[n+]1ccn(C2=C([O-])c3ccccc3C(=O)/C2=N\S(=O)(=O)c2ccccc2)c1	GSTO1 counter 61 | GSTO1 confirm 57
CC1(C)CC(=O)C(C=Nc2ccc3c(c2)OCO3)=C(O)C1	none
CCC1(c2ccccc2)ON(c2c(Br)cccc2Br)C1=O (centres undefined)	none (no result: Fam108B inh, GSTO1 counter)
COc1ccccc1CNC(=O)CN1C(=O)NC2(CCCc3ccccc32)C1=O (centres undefined)	none (no result: Fam108B inh, GSTO1 counter)
COC(=O)CCCC1=CC2=C(c3ccccc3)C(=O)C(C)(OC(=O)C3CCCC3)C(=O)C2=CN1CC1CC1 (centres undefined)	GSTO1 counter 49 | GSTO1 confirm inactive
CC1CCCCC12NC(=O)N(CC(=O)Nc1nccs1)C2=O (centres undefined)	none (no result: LYPLA1 inh, Fam108B inh, GSTO1 counter, PME-1 primary, LYPLA2 inh)
CCc1ccc(NC(=O)C(C)OC(=O)Cc2cc(OC)c(OC)c(OC)c2)cc1 (centres undefined)	none (no result: LYPLA1 inh, Fam108B inh, GSTO1 counter, PME-1 primary, LYPLA2 inh)
O=C(NCCS(=O)(=O)N1CCN(c2cccc(Cl)c2)CC1)C1CC1	none
CC1(OC(=O)CCc2ccccc2)C(=O)C=C2C=C(c3ccc(C#N)cc3)N(C(CO)CO)C=C2C1=O (centres undefined)	none
COc1ccc(CC2=CC(=O)c3ccccc3C2=O)cc1	GSTO1 counter 67 | GSTO1 confirm inactive
CC(C)c1ccccc1OCC(=O)Nc1cc(S(=O)(=O)N2CCOCC2)ccc1N1CCCC1	none
CCOC(=O)C1CCN(c2nc3ccccc3nc2C(C#N)C(=O)OC(C)COC)CC1 (centres undefined)	none
CCOC(=O)C1=C(C)N=c2s/c(=C\c3cccc(OCC(=O)O)c3)c(=O)n2C1c1ccccc1OC (centres undefined)	none
CCOC(=O)C1CCN(C(=O)c2c(C)oc3c2C(=O)c2ccccc2C3=O)CC1	GSTO1 counter 44.5 | GSTO1 confirm 47.6
COc1cccc2c(N/N=C/c3ccccc3)cc(C)nc12	none
O=C(C[n+]1ccc(/C=N/O)cc1)N(Cc1ccccc1)Cc1ccccc1	none
S=c1[nH]c2ccccc2n2c(=S)[nH]nc12	GSTO1 counter 59 | GSTO1 confirm 39
C=C(C)C(=O)OCC(C)C	none (no result: Fam108B inh, GSTO1 counter)
CC1(C)Cc2ccccc2C2=NNC(=O)C2=N1	GSTO1 counter 56 | GSTO1 confirm 82
Oc1cccc(/C=N/N=C/c2cccc(O)c2O)c1O	none
